# Test results as given in PubChem BioAssay AID720618 (Broad Institute, 2013).
# Results filed as inconclusive are left out. The source made the active and inactive calls. How the calls were made is not given here.
# Experiment: caspase-3/7 apoptosis induction in HeLa, late-stage follow-up, mechanism study for HRAS target identification, cell-based, caspase 3/7 luminescence, several timepoints, dry powder (AID 720618)
# Details: caspase-3/7 apoptosis luminescence, multiple timepoints; max activity: measured here: caspase 3/7, second timepoint, at 35 µM, stronger effect = higher value; series mostly up to 35 µM
smiles,measurement,value
Cc1onc(C(=O)N2CCN(C(c3ccc(Cl)cc3)c3ccc(OCCOCCOCCNC(=O)OC(C)(C)C)cc3)CC2)c1[N+](=O)[O-] (configuration not stated),max activity,35.4%
same,outcome,inactive
